Measurements as given in the supplement of paper PMC11219838.
Values without a mark were called inactive.

Experiments:
Settings in all cases: 60 µM; 5 days; temperature: 20 °C
Meloidogyne hapla J2 = assay: proportion of mobile M. hapla J2 relative to DMSO control (fraction of DMSO control); higher = more viable, less nematicidal, active = 0.7 or less
In short: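 Two biological replicates were run and averaged, each on 96-well plates in which about 25 M. hapla J2 sat in distilled water per well. Compound was pinned in to give 60 µM final and 0.6% v/v DMSO, and the sealed plates were shaken at 200 rpm and 20 °C for 5 days before 2 µL 1 M NaOH was added. Mobility was scored microscopically and divided by the mean from the plate's DMSO-only wells, of which there were eight.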

[1] = system: Caenorhabditis elegans dauer (daf-2(e1370)); assay: proportion of mobile C. elegans dauer larvae relative to DMSO control (fraction of DMSO control); higher = more viable, less nematicidal, active = 0.63 or less; extreme values may be limits of the assay
In short: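 Synchronized C. elegans larvae were kept for 48 h at 25 °C on MYOB plates seeded with E. coli OP50 to induce dauer formation, and roughly 20 dauers were transferred into each well of a 96-well plate containing liquid NGM. Compound was pinned in to a final concentration of 60 µM with 0.6% v/v DMSO, and the sealed plates were shaken at 200 rpm for 5 days at 20 °C. The fraction of mobile worms was scored under a dissection microscope against DMSO-only wells and averaged across two biological replicates.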

Ditylenchus dipsaci = assay: proportion of mobile D. dipsaci (mixed stage) relative to DMSO control (fraction of DMSO control); higher = more viable, less nematicidal, active = 0.86 or less; extreme values may be limits of the assay
In short: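 The worms, D. dipsaci raised on pea plants in Gamborg B-5 agar, were recovered through a filter funnel into water. Each well of a 96-well plate then held about 20 of them in distilled water plus pinned compound at 60 µM final (0.6% v/v DMSO), and the sealed plates were shaken at 200 rpm at 20 °C for 5 days. Following addition of 2 µL 1 M NaOH, mobile worms were counted by microscopy, and mobility was expressed against DMSO controls as the average of two biological replicates.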

Row | Structure (SMILES) | proportion of mobile M. hapla J2 (Meloidogyne hapla J2) | proportion of mobile C. elegans dauer larvae [1] | proportion of mobile D. dipsaci (Ditylenchus dipsaci)
1 | COc1nc(C)ccc1-c1noc(-c2ccccc2Cl)n1 | 1.02 | 1 | 1
2 | Clc1ccc(-c2noc(-c3ccc4c(c3)OCCO4)n2)cc1 | 1.02 | 1 | 1
3 | Cc1cc(OCc2nc(-c3ccncc3)no2)cc(C)c1Br | 1.03 | 1 | 1
4 | COc1ccc(-c2noc(-c3cc(C)ccc3C)n2)cc1 | 0.916 | 1 | 1
5 | COc1ccc(CC(=O)Nc2ccc(-c3noc(-c4ccc(F)cc4)n3)cc2)cc1 | 0.978 | 1 | 1
6 | Cn1c(SCc2nc(-c3ccccc3)no2)nnc1-c1ccco1 | 0.98 | 1 | 1
7 | COc1ccc(-c2noc(COc3ccc(C(C)(C)C)cc3Br)n2)cc1 | 0.82 | 1 | 1
8 | COc1nc(-c2ccccc2)ccc1-c1noc(-c2ccccc2Cl)n1 | 0.989 | 1 | 1
9 | Fc1ccc(-c2noc(-c3ccc(Br)cc3)n2)cc1 | 1.04 | 1 | 1
10 | Cc1ccc(SC(C)c2nc(-c3cccnc3)no2)cc1 (configuration not stated) | 0.874 | 1 | 1
11 | FC(F)(F)c1cccc(-c2noc(-c3ccccc3Cl)n2)c1 | 1.04 | 1 | 1
12 | Cc1ccc(-c2noc(-c3ccco3)n2)s1 | 1.11 | 0.812 | 1
13 | CCCOc1ccc(-c2nc(-c3cccnc3)no2)cc1 | 0.945 | 1 | 1
14 | CC(C)Oc1cccc(-c2nc(-c3ccccn3)no2)c1 | 1.01 | 0.667 | 1
15 | COc1ccc(-c2nnc(SCC(=O)Nc3ccccc3F)o2)cc1 | 1.04 | 1 | 1
16 | Fc1ccc(CSc2nnc(-c3ccccn3)o2)cc1 | 0.846 | 1 | 1
17 | N#Cc1cccc(CSc2nnc(-c3ccncc3)o2)c1 | 0.745 | 1 | 1
18 | O=C(CSc1nnc(-c2ccccc2)o1)Nc1ccccc1F | 0.85 | 1 | 1
19 | CCOc1ccccc1-c1nnc(SCC(=O)Nc2nc(C)cs2)o1 | 0.993 | 1 | 1
20 | COc1ccccc1OCc1nc(-c2cccc(C)c2)no1 | 0.871 | 1 | 1
21 | Cn1c(SCc2nc(-c3cccs3)no2)nnc1-c1ccco1 | 0.932 | 1 | 1
22 | COc1nc(C)ccc1-c1noc(-c2ccc(F)cc2)n1 | 0.992 | 1 | 1
23 | COc1ccccc1NC(=O)CSc1nnc(-c2ccc(Cl)cc2)o1 | 0.902 | 1 | 1
24 | CCOc1ccccc1-c1nnc(SCc2ccccc2)o1 | 0.891 | 1 | 1
25 | Cc1cccc(-c2noc(COc3ccc(Br)cc3)n2)c1 | 0.882 | 1 | 1

Row | Structure (SMILES) | proportion of mobile M. hapla J2 (Meloidogyne hapla J2) | proportion of mobile C. elegans dauer larvae [1] | proportion of mobile D. dipsaci (Ditylenchus dipsaci)
26 | Fc1ccccc1OCc1nc(-c2ccc(Cl)cc2)no1 | 1 | 1 | 1
27 | Brc1ccccc1-c1nc(-c2ccc3c(c2)OCO3)no1 | 1.04 | 1 | 1
28 | Cc1cccc(-c2noc(COc3cc(C)ccc3C)n2)c1 | 1.04 | 1 | 1
29 | Cc1cccc(OCc2nc(-c3ccc(-n4cccc4)cc3)no2)c1 | 1.01 | 1 | 1
30 | Cc1ccccc1-c1noc(-c2cccc(Br)c2)n1 | 1.04 | 1 | 1
31 | COc1nc2ccc(C)cc2cc1-c1noc(-c2ccncc2)n1 | 0.849 | 1 | 1
32 | COc1ccc(C(=O)Nc2ccc(-c3nnc(SCc4ccccc4)o3)cc2)cc1 | 1.07 | 1 | 1
33 | Clc1cc(Br)ccc1OCc1nc(-c2ccncc2)no1 | 0.953 | 0.929 | 1
34 | COc1cccc(-c2noc(COc3ccc(C)c(C)c3)n2)c1 | 1.06 | 1 | 1
35 | Cc1cccc(OCc2nc(-c3ccncc3)no2)c1C | 0.937 | 1 | 1
36 | Cc1ccccc1-c1nc(-c2ccc3c(c2)OCO3)no1 | 0.848 | 1 | 0.933
37 | Clc1ccccc1OCc1nc(-c2cccs2)no1 | 1.06 | 1 | 1
38 | CCCCC(=O)Nc1ccccc1-c1nc(-c2cccnc2)no1 | 1.01 | 1 | 1
39 | COc1ccccc1OCc1nc(-c2ccc(Cl)cc2)no1 | 1.01 | 1 | 1
40 | CCc1nnc(NC(=O)CSc2nnc(-c3cccc(C)c3)o2)s1 | 0.815 | 1 | 1
41 | Cc1ccccc1-c1noc(COc2ccccc2)n1 | 0.764 | 1 | 1
42 | CCOc1nc(-c2ccccc2)ccc1-c1noc(CC)n1 | 0.998 | 1 | 1
43 | Cc1cccc(-c2nnc(SCC(=O)Nc3ccc(Br)c(C)c3C)o2)c1 | 1 | 1 | 1
44 | COC(=O)CSc1nnc(-c2ccc(C(C)(C)C)cc2)o1 | 0.976 | 1 | 1
45 | O=C(CSc1nnc(-c2ccccc2Cl)o1)Nc1ccc(F)cc1 | 0.896 | 1 | 1
46 | COc1cccc(-c2noc(COc3ccc(Br)cc3)n2)c1 | 0.942 | 1 | 1
47 | O=C(CSc1nnc(-c2ccc(Cl)cc2)o1)Nc1nccs1 | 0.917 | 1 | 1
48 | COc1cccc(-c2noc(COc3ccccc3C)n2)c1 | 0.861 | 1 | 1
49 | Cc1cc(OCc2nc(-c3ccccn3)no2)cc(C)c1Cl | 1.05 | 1 | 1
50 | Brc1ccc(CSc2nnc(-c3ccncc3)o2)cc1 | 1.01 | 1 | 1

Row | Structure (SMILES) | proportion of mobile M. hapla J2 (Meloidogyne hapla J2) | proportion of mobile C. elegans dauer larvae [1] | proportion of mobile D. dipsaci (Ditylenchus dipsaci)
51 | Cc1ccc(-c2nc(-c3ccccc3Cl)no2)c(Cl)c1 | 0.942 | 1 | 1
52 | COc1ccc(NC(=O)CSc2nnc(-c3ccccc3C)o2)cc1 | 0.838 | 1 | 1
53 | Ic1cccc(-c2nc(-c3cccnc3)no2)c1 | 1.04 | 1 | 1
54 | Cc1ccc(-c2nc(-c3cccnc3)no2)cc1Cl | 1.02 | 1 | 1
55 | Cc1cccc(-c2noc(C3CCCCC3)n2)c1 | 1.01 | 1 | 1
56 | Cc1cc(OCc2nc(-c3ccncc3)no2)c(C)cc1Br | 0.866 | 1 | 1
57 | O=C(CSc1nnc(-c2ccccc2)o1)OCc1ccccc1 | 0.999 | 1 | 1
58 | N#Cc1ccccc1CSc1nnc(-c2ccncc2)o1 | 0.826 | 1 | 1
59 | Cc1ccc(C(=O)Nc2ccccc2-c2nc(-c3cccnc3)no2)cc1C | 0.962 | 1 | 1
60 | CC(C)(C)c1ccc(-c2noc(COc3ccccc3)n2)cc1 | 0.776 | 1 | 1
61 | CCCc1nnc(SCc2nnc(-c3ccccc3)o2)o1 | 1.03 | 1 | 1
62 | CC(Oc1ccc(C(C)(C)C)cc1)c1nc(-c2ccncc2)no1 (configuration not stated) | 0.856 | 1 | 1
63 | O=C(c1ccccc1-c1nc(-c2ccccc2Cl)no1)N1CCCC1 | 0.947 | 1 | 1
64 | COc1ccccc1-c1nnc(SCC(=O)Nc2ccccc2Cl)o1 | 0.973 | 1 | 1
65 | Cc1ccc(-c2nnc(SCc3ccccc3F)o2)cc1 | 0.636 (active) | 1 | 1
66 | O=C(CSc1nnc(-c2ccc(Cl)cc2)o1)Nc1ccc(F)cc1 | 0.912 | 1 | 1
67 | Cc1ccc(OCc2nc(-c3ccc(F)cc3)no2)cc1C | 1.03 | 1 | 1
68 | O=C(Nc1ccccc1-c1nc(-c2cccnc2)no1)c1cccs1 | 1.02 | 1 | 1
69 | Clc1cc(Br)ccc1OCc1nc(-c2ccccc2)no1 | 0.818 | 1 | 1
70 | COc1ccccc1-c1nc(-c2ccc(C)cc2)no1 | 1.01 | 1 | 1
71 | O=C(CSc1nnc(-c2ccncc2)o1)Nc1cc(Cl)cc(Cl)c1 | 0.948 | 1 | 0.955
72 | c1cc(-c2noc(C34CC5CC(CC(C5)C3)C4)n2)ccn1 | 0.941 | 1 | 1
73 | c1ccc(-c2noc(-c3cccs3)n2)cc1 [tioxazafen] | 0.937 | 0 (active) | 1
74 | CC(C)c1ccc(OCc2nc(-c3ccncc3)no2)c(Br)c1 | 0.82 | 1 | 1
